Assay results reported in PubChem BioAssay AID1211 (NMMLSC, 2008).
Calls of active or inactive are those of the source. The rule behind the calls is not given here.

The compounds below were run against Estrogen receptor (Homo sapiens) (UniProt P03372) (assay: displacement of fluorescent estrogen from ERalpha – cell-based, Cos7 ERalpha-GFP, flow cytometry, primary screen (AID 1211;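 note: 0% = DMSO vehicle wells and 100% = no E2-Alexa633 signal left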)). Conditions: fluorescent ligand competition, at 10 µM, stronger effect = higher value.
Estrogen receptor (Homo sapiens), sequence (P03372 whole entry, looked up): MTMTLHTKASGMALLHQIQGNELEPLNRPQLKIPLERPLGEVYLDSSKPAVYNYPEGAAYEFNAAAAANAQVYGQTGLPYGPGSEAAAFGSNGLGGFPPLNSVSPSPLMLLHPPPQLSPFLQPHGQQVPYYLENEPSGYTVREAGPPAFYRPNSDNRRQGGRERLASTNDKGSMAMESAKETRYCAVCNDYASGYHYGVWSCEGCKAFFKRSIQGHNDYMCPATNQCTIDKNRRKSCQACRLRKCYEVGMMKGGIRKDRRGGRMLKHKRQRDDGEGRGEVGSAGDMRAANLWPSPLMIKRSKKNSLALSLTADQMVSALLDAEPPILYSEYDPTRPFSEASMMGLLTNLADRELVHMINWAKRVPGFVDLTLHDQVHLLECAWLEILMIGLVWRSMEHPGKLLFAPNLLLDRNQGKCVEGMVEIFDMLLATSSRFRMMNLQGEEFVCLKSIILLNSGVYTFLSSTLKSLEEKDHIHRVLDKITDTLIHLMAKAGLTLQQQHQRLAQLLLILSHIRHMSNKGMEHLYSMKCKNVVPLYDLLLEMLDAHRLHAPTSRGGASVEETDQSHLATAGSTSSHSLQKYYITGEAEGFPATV

Compound	inhibition of ligand binding
Cc1cc2oc(=O)cc(COC(=O)c3n[nH]c4ccccc34)c2cc1C	53% (inactive)
O=C(Nc1cccc2cccc(NC(=O)c3ccco3)c12)c1ccco1	54% (inactive)
CCCCn1c(=O)[nH]c2nc3cc(N)ccc3nc2c1=O	4% (inactive)
Cc1c(N=Cc2ccc(O)c(Br)c2)cccc1[N+](=O)[O-]	0% (inactive)
C/C(N)=C(/C#N)C(=O)CSc1nnc(COc2ccccc2Cl)o1	20% (inactive)
CCc1ccc2c(c1)[C@H]1OCC[C@H]1[C@@H](c1cccs1)N2	0% (inactive)
CC(C)(C)OC(=O)N1CCN(c2ccc(NC(=O)Cn3nnc(-c4ccccc4)n3)cc2)CC1	37% (inactive)
O=c1oc2ccccc2cc1-c1ccc(O)cc1O	33% (inactive)
Cc1oc2c(C)c(O)ccc2c(=O)c1-c1ccc2ccccc2n1	20% (active)
Cc1ccc(-c2nn(-c3ccccc3)cc2/C=N/NC(=O)c2ccc(Br)o2)cc1	42% (inactive)
COc1cc(C2CC(=O)c3c(ccc4ccccc34)N2)ccc1O (stereo not given)	0% (inactive)
COC(=O)c1ccc2c(=O)n(CCCCCC(=O)NCc3ccc4c(c3)OCO4)c(=O)[nH]c2c1	19% (inactive)
Cc1nn(-c2ccccc2)c2sc(C(=O)c3c(N)n(C)c(=O)n(C)c3=O)cc12	0% (inactive)
NC(=O)c1ccsc1NC(=O)COC(=O)Cc1ccsc1	37% (inactive)
CCOc1cccc2cc(-c3cn4cc(C)ccc4n3)c(=O)oc12	52% (inactive)
O=C1c2ccccc2C(=O)N1/N=C/c1ccc(O)c(O)c1	32% (inactive)
O=C(Nc1ccc2oc(-c3ccccc3F)nc2c1)c1cncc(Br)c1	41% (inactive)
CCc1ccc(-c2nn(-c3ccccc3)cc2CSC(=N)N)cc1	22% (inactive)
COC(=O)c1cnn2c(C(F)(F)F)cc(-c3ccco3)nc12	0% (inactive)
CCOc1[nH]c(/N=C/c2ccco2)c(C#N)c1C#N	21% (inactive)
N=C1C(c2nc3ccccc3[nH]2)=C(O)CN1c1ccc(CC(=O)O)cc1	45% (active)
CN(C(=S)Nc1cccnc1)c1ccc(O)cc1	39% (inactive)

Same assay, conditions: fluorescent ligand competition, binding inhibition, at 0.1 µM, stronger effect = higher value

Compound	inhibition of ligand binding [%]
O=S(=O)(NCC(O)COCc1ccco1)c1cccs1 (stereo not given)	4
Cc1cs/c(=N\N=C\c2ccc(O)cc2)n1Cc1ccco1	55
CCCCCc1nnc(NC(=O)Cc2cccs2)s1	8
c1ccc(OCc2nnc3sc(C4COc5ccccc5O4)nn23)cc1 (stereo not given)	5
Cc1ccc2[nH]c(=O)c(C3C(C#N)=C(N)Oc4c3ccc3cccnc43)cc2c1 (stereo not given)	26
CC(=O)c1cccc(NC(=O)Cc2cccs2)c1	40
COc1ccc(N2C(=O)c3ccccc3NC2c2ccc(OC)c(COc3ccccn3)c2)cc1 (stereo not given)	22
C[C@]12CC[C@@H]3c4ccc(O)cc4[C@@H](O)C[C@H]3[C@@H]1CC[C@@H]2O	78
CC1CC(C(F)(F)C(F)(F)F)n2nc(C(=O)O)cc2N1 (stereo not given)	9
COc1ccc(OC)c(NC(=O)CSc2nc3ccccc3c3nc4ccccc4n23)c1	60
O=C(O)C1OC(Oc2c(-c3ccc(O)c(O)c3)oc3cc(O)cc(O)c3c2=O)C(O)C(O)C1O (stereo not given)	62
CCC(Sc1ncnc2sc(C)c(C)c12)C(=O)OC (stereo not given)	30
Cn1c(-c2ccc3nc(N)sc3c2)nc2cc(N)ccc21	37
Cc1ccc(S(=O)(=O)N2CCCCC2)cc1C(=O)Nc1ncn[nH]1	7
CCC1(C)NC(=O)N(CC(=O)Nc2sc3c(c2C(N)=O)CCC3)C1=O (stereo not given)	16
C1CCC(c2nn3c(-c4n[nH]c5c4CCC5)nnc3s2)CC1	5
Cc1cc2oc(=O)cc(COC(=O)c3n[nH]c4ccccc34)c2cc1C	20
O=C(Nc1cccc2cccc(NC(=O)c3ccco3)c12)c1ccco1	46
CCCCn1c(=O)[nH]c2nc3cc(N)ccc3nc2c1=O	1

Compound	inhibition of ligand binding [%]
Cc1c(N=Cc2ccc(O)c(Br)c2)cccc1[N+](=O)[O-]	23
C/C(N)=C(/C#N)C(=O)CSc1nnc(COc2ccccc2Cl)o1	8
CCc1ccc2c(c1)[C@H]1OCC[C@H]1[C@@H](c1cccs1)N2	21
CC(C)(C)OC(=O)N1CCN(c2ccc(NC(=O)Cn3nnc(-c4ccccc4)n3)cc2)CC1	24
O=c1oc2ccccc2cc1-c1ccc(O)cc1O	18
Cc1oc2c(C)c(O)ccc2c(=O)c1-c1ccc2ccccc2n1	70
Cc1ccc(-c2nn(-c3ccccc3)cc2/C=N/NC(=O)c2ccc(Br)o2)cc1	49
COc1cc(C2CC(=O)c3c(ccc4ccccc34)N2)ccc1O (stereo not given)	12
COC(=O)c1ccc2c(=O)n(CCCCCC(=O)NCc3ccc4c(c3)OCO4)c(=O)[nH]c2c1	18
Cc1nn(-c2ccccc2)c2sc(C(=O)c3c(N)n(C)c(=O)n(C)c3=O)cc12	16
NC(=O)c1ccsc1NC(=O)COC(=O)Cc1ccsc1	29
CCOc1cccc2cc(-c3cn4cc(C)ccc4n3)c(=O)oc12	29
O=C1c2ccccc2C(=O)N1/N=C/c1ccc(O)c(O)c1	23
O=C(Nc1ccc2oc(-c3ccccc3F)nc2c1)c1cncc(Br)c1	38
CCc1ccc(-c2nn(-c3ccccc3)cc2CSC(=N)N)cc1	45
COC(=O)c1cnn2c(C(F)(F)F)cc(-c3ccco3)nc12	32
CCOc1[nH]c(/N=C/c2ccco2)c(C#N)c1C#N	9
N=C1C(c2nc3ccccc3[nH]2)=C(O)CN1c1ccc(CC(=O)O)cc1	96
CN(C(=S)Nc1cccnc1)c1ccc(O)cc1	41
